# Reference: PubChem BioAssay AID720697 (Broad Institute, 2013)
# Measured potencies and affinities stand elsewhere. Records with an inconclusive call do not appear. Calls of active or inactive are those of the source.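 Rule for the calls: active = signal loss with fitted half-maximal concentration at or below twice the top valid tested dose in every test run; inconclusive = runs disagree, flat 30 to 70% signal loss, or poor fit; inactive = all runs flat, opposite direction, or potency beyond limit.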
# Assay: HEK293T cytotoxicity, dose response, cytotoxicity control for miR-122 modulator project, cell-based, inhibitor set, cherry-pick, set 2 (AID 720697);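 note: 0% = median of neutral control wells and -100% = MG132 positive control wells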
# Details: HEK293T viability, CellTiter-Glo luminescence, 48 h; series mostly up to 26 µM; activity change, negative = cytotoxicity: at the top concentration
row,Structure (SMILES),"activity change, negative = cytotoxicity"
1,CCCCNC(=O)Nc1nnc(-c2ccc(OCC)cc2)o1,-4.04% (inactive)
2,CCCNC(=O)C[C@H]1CC[C@@H]2[C@H](COc3ccc(NS(=O)(=O)c4ccccc4C)cc3C(=O)N2C)O1,18.6% [at 23.5 µM] (inactive)
3,CN1C(=O)c2cc(NC(=O)Cc3ccccc3)ccc2OC[C@H]2O[C@@H](CC(=O)NCc3ccc(Cl)cc3)CC[C@@H]21,135% (inactive)
4,CNC(=O)C[C@H]1CC[C@@H]2[C@H](COc3ccc(NS(=O)(=O)c4ccc(F)cc4)cc3C(=O)N2C)O1,-13.9% (inactive)
5,COCC(=O)N(C)C[C@H]1Oc2cc(C#Cc3cccnc3)ccc2S(=O)(=O)N([C@@H](C)CO)C[C@@H]1C,3.54% (inactive)
6,CC(=O)Nc1ccc2c(c1)C(=O)N(C)[C@@H]1CC[C@@H](CC(=O)NCc3ccc(Cl)cc3)O[C@H]1CO2,102% [at 23.5 µM] (inactive)
7,C[C@@H]1CCCCO[C@@H](CN(C)CC2CCCCC2)[C@H](C)CN([C@@H](C)CO)C(=O)c2cc(NC(=O)Nc3cccc4ccccc34)ccc2O1,55.7% (inactive)
8,CNC(=O)C[C@H]1CC[C@@H]2[C@H](COc3ccc(NC(=O)c4cccc(OC)c4)cc3C(=O)N2C)O1,136% [at 23.5 µM] (inactive)
9,C[C@H]1CCCCO[C@H](CN(C)Cc2ccc3c(c2)OCO3)[C@@H](C)CN([C@@H](C)CO)C(=O)c2cc(NC(=O)Nc3cccc4ccccc34)ccc2O1,113% (inactive)
10,Cc1cc(C)n(C(=O)Cn2nc(C)c(Br)c2C)n1,1.02% (inactive)
11,CN1C(=O)c2cc(NC(=O)c3cccc(F)c3)ccc2OC[C@H]2O[C@H](CC(=O)N3CCc4ccccc4C3)CC[C@@H]21,7.53% [at 23.5 µM] (inactive)
12,CCCCN(CCCC)C(=O)CN(C)S(=O)(=O)c1ccc2c(c1)n(C)c(=O)c(=O)n2C,84% (inactive)
